110 sequences from paper PMC6212790, “How bacterial xenogeneic silencer rok distinguishes foreign from self DNA in its resident genome” can be followed below.

Over roughly 33,000 sequences, “e-score” has its median near -0.037; the highest 2% begin near 0.34. What follows is part of a selection rich in the highest values, with near analogues and random picks from the rest.

This experiment deals with T1, GST-Rok (full length) (Bacillus subtilis subsp. subtilis str. …, UniProt O34857 1-191).
T1 sequence: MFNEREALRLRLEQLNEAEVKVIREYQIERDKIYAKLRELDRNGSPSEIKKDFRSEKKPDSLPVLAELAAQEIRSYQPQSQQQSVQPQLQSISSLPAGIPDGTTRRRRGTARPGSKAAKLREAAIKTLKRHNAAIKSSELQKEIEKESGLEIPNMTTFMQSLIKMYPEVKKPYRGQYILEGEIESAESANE
Kind of experiment: protein binding microarray; Rok is a gene silencer of Bacillus subtilis; high values mean tight binding. To be noted: protein: recombinant; tags: GST (pTH5325, pDEST15-Magic modified); dsDNA, one strand shown. In a few lines: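 Each has a 25-mer constant primer and a 35-mer variable part from a de Bruijn sequence of order 10, covering every non-palindromic 8-mer at least 32 times (palindromic 16). Preference for each 8-mer is given as a rank-based, unitless enrichment score (E-score). Its range runs from 0.5 (most favored) to −0.5 (most disfavored).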
As to ACTAATCG, the binding signal turned out to be 0.0113 E-score.

Take AACTAGTT: the binding signal worked out at 0.441 E-score.

For TAATGGTA, the binding signal came out at 0.387 E-score.

For the sequence GGAAGCTA, the binding signal came out at 0.285 E-score.

With CATATGTC, the binding signal was -0.0495 E-score.

With CACCTATA, the binding signal worked out at 0.214 E-score.

Regarding TATTGAAA, the binding signal was determined as 0.0126 E-score.

For CCTTAATC, the binding signal is -0.174 E-score.

In the case of GATGTACA, the binding signal is 0.282 E-score.

With AAGCGACT, the binding signal came to 0.0908 E-score.

For the sequence GTACATTA, the binding signal was determined as 0.262 E-score.

As for GTGGTAAA, the binding signal stood at 0.192 E-score.

As to GTAAGCAA, the binding signal amounted to 0.0243 E-score.

Consider CCGATATA, for which the binding signal is 0.297 E-score.

Consider CCTCACCG, for which the binding signal turned out to be -0.0671 E-score.

As for ACATGCCA, the binding signal is 0.0568 E-score.

With CACTTATA, the binding signal stood at 0.329 E-score.

In the case of GAACTGAA, the binding signal is -0.118 E-score.

As to GATAAATA, the binding signal came out at 0.313 E-score.

Consider CACTTTTC, for which the binding signal is 0.0315 E-score.

Consider ATAGTCTA, for which the binding signal stood at 0.0771 E-score.

ATTTTAAA: the binding signal is 0.126 E-score.

ACAGTATA: the binding signal was 0.343 E-score.

In the case of CGCAATAA, the binding signal amounted to 0.185 E-score.

Turning to ATTAATCA, the binding signal turned out to be 0.232 E-score.

ACTCACTA: the binding signal came to 0.177 E-score.

As to AAATCTAG, the binding signal was found to be 0.35 E-score.

As to CTCAGTTC, the binding signal turned out to be -0.0174 E-score.

On to ATACCTAG, for which the binding signal was 0.31 E-score.

Consider CCTAGAAA, for which the binding signal came out at 0.0461 E-score.

For ACATCTAG, the binding signal was 0.325 E-score.

TACCGGTA: the binding signal worked out at 0.37 E-score.

With ATTTACTC, the binding signal came out at 0.0747 E-score.

In the case of CTTTTTTC, the binding signal was determined as 0.0367 E-score.

For GAATCTAC, the binding signal came out at 0.425 E-score.

Turning to CATATACC, the binding signal came out at 0.259 E-score.

On to TCCCCAAA, for which the binding signal was -0.169 E-score.

For ACATATAT, the binding signal is 0.378 E-score.

In the case of CAACCGGC, the binding signal was -0.0977 E-score.

For the sequence CGGTGAAC, the binding signal was found to be 0.00962 E-score.

As to CATATAGG, the binding signal was determined as 0.175 E-score.

CGTGAACA: the binding signal is 0.0255 E-score.

As to TATCTAGA, the binding signal turned out to be 0.213 E-score.

As for TGTACTAA, the binding signal is 0.0689 E-score.

As to AAATTACT, the binding signal was found to be 0.386 E-score.

Take ATATACAA: the binding signal came out at 0.389 E-score.

On to CCTATCAA, for which the binding signal is 0.161 E-score.

With CGGTAGAA, the binding signal was 0.417 E-score.

As for GAACTATA, the binding signal was 0.289 E-score.

For the sequence AGTACTTG, the binding signal stood at 0.297 E-score.

For the sequence CCGCTCAG, the binding signal worked out at -0.0853 E-score.

For the sequence ACTAGCGG, the binding signal is 0.188 E-score.

ATATTATG: the binding signal amounted to 0.111 E-score.

Turning to CGCATTAA, the binding signal came to 0.0651 E-score.

CCAGGAGC: the binding signal came out at -0.14 E-score.

Turning to GCAATCTA, the binding signal is 0.361 E-score.

AACAAACA: the binding signal amounted to 0.0686 E-score.

On to ACTGATAA, for which the binding signal came out at 0.273 E-score.

In the case of CTATTTTA, the binding signal is 0.325 E-score.

For ATAAATTA, the binding signal turned out to be 0.347 E-score.

AGGCTGTA: the binding signal was determined as 0.00795 E-score.

Regarding GCTACAGC, the binding signal stood at 0.0848 E-score.

As to GGTAGTTA, the binding signal came to 0.413 E-score.

In the case of ATATCTAG, the binding signal is 0.346 E-score.

In the case of AATTTGGT, the binding signal worked out at 0.177 E-score.

With CTACAGAC, the binding signal came to 0.12 E-score.

For the sequence CTCTAACC, the binding signal was -0.055 E-score.

As for GTCGCTTA, the binding signal worked out at -0.0639 E-score.

As to GAAACTTC, the binding signal was 0.224 E-score.

As for ATACTGTA, the binding signal was found to be 0.34 E-score.

For the sequence ACTTCGTC, the binding signal came to -0.0747 E-score.

Take GATATATA: the binding signal was 0.365 E-score.

For the sequence CTGATATA, the binding signal is 0.204 E-score.

Consider CGCATTCC, for which the binding signal was -0.192 E-score.

In the case of AGACTACA, the binding signal was 0.0935 E-score.

In the case of TCTATTCA, the binding signal was determined as 0.0926 E-score.

Consider ACTATAAG, for which the binding signal is 0.268 E-score.

For the sequence AGTTCTAT, the binding signal was 0.213 E-score.

Take AAAAGCGC: the binding signal is -0.0281 E-score.

AATATAAC: the binding signal was 0.193 E-score.

For the sequence CTATAGAA, the binding signal came out at 0.275 E-score.

CGGTAGTA: the binding signal amounted to 0.342 E-score.

Regarding AGTGGTAC, the binding signal stood at 0.191 E-score.

As for ACCTAATA, the binding signal stood at 0.176 E-score.

As for ACCTTAGA, the binding signal was found to be 0.00282 E-score.

As to GGCTAGTA, the binding signal amounted to 0.0598 E-score.

For the sequence GAATGGAC, the binding signal amounted to -0.0766 E-score.

ATATGTAA: the binding signal worked out at 0.286 E-score.

On to GAATAATA, for which the binding signal is 0.271 E-score.

AAATGATC: the binding signal was 0.143 E-score.

As for AAAACCTA, the binding signal is 0.255 E-score.

Regarding GGTAGTCA, the binding signal was 0.125 E-score.

On to ATAGATAC, for which the binding signal worked out at 0.331 E-score.

With GAATTCCA, the binding signal was 0.0902 E-score.

With GTATATAC, the binding signal stood at 0.432 E-score.

On to AATATACG, for which the binding signal worked out at 0.268 E-score.

With ACAGCTCT, the binding signal stood at -0.118 E-score.

On to AAGGAGTC, for which the binding signal came to -0.107 E-score.

With AACGTTAG, the binding signal came out at 0.344 E-score.

As to AATGTATA, the binding signal was 0.388 E-score.

Turning to CATAATAG, the binding signal was 0.243 E-score.

For AAACCCGT, the binding signal stood at -0.0147 E-score.

Regarding ACTATTGC, the binding signal worked out at 0.401 E-score.

Turning to GTAATGAA, the binding signal was found to be -0.0724 E-score.

Consider CCATATCC, for which the binding signal was -0.0185 E-score.

With TATAGTCA, the binding signal is 0.159 E-score.

For ATACCGAG, the binding signal was 0.116 E-score.

As for ACTAGAAA, the binding signal amounted to 0.344 E-score.

CATAATTC: the binding signal turned out to be 0.126 E-score.

Turning to AGCGTCTA, the binding signal is 0.0457 E-score.
